# Experimental data: PubChem BioAssay AID1159580 (chemical genetic matrix, 2015)
# Several values for one entry are separate records, joined by “and”; a condition that tells them apart may be missing. Equal values may be shown once. Hit rate of the full screen: of about 5,500 compounds, about 2,000 (36%) were called active. Another 18% or so got no clear call; they are omitted. Rule as the data show it: active = normalized growth mostly below about 0.91 (no sharp cut-off); inconclusive = no clear call, values can overlap the other calls; inactive = mostly above about 0.92. Some of the results follow.
# Experiment: chemical genetic growth profiling, strain panel (AID 1159580);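 also: tested at 20 µM; growth read once vehicle control cultures reached saturation at 30 °C; 1 = growth at the plate median or of vehicle wells; lower values mean less growth of the strain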
# Conditions: S. cerevisiae deletion strains, growth OD
smiles,measurement,setting,value
CC(C(=O)O)c1ccc2c(c1)[nH]c1ccc(Cl)cc12 (configuration not stated),normalized growth,"locus YAL013W, strain DEP1, stronger effect = lower value",1.02 (inactive)
same,normalized growth,"locus YAL021C, strain ccr4, stronger effect = lower value",0.949 (inactive)
same,normalized growth,"locus YAL026C, strain drs2, stronger effect = lower value",0.953 (inactive)
same,normalized growth,"locus YAL030W, strain snc1, stronger effect = lower value",0.979 (inactive)
same,normalized growth,"locus YBL061C, strain skt5, stronger effect = lower value",0.955 (inactive)
same,normalized growth,"locus YBR009C, strain hhf1, stronger effect = lower value",0.979 (inactive)
same,normalized growth,"locus YBR021W, strain FUR4, stronger effect = lower value",1 (inactive)
same,normalized growth,"locus YBR023C, strain chs3, stronger effect = lower value",0.973 (inactive)
same,normalized growth,"locus YBR171W, strain sec66, stronger effect = lower value",0.981 (inactive)
same,normalized growth,"locus YBR229C, strain ROT2, stronger effect = lower value",1.01 (inactive)
same,normalized growth,"locus YBR231C, strain swc5, stronger effect = lower value",0.981 (inactive)
same,normalized growth,"locus YBR279W, strain paf1, stronger effect = lower value",0.957 (inactive)
same,normalized growth,"locus YCL011C, strain gbp2, stronger effect = lower value",1 (inactive)
same,normalized growth,"locus YCL016C, strain dcc1, stronger effect = lower value",0.951 (inactive)
same,normalized growth,"locus YCL029C, strain bik1, stronger effect = lower value",0.982 (inactive)
same,normalized growth,"locus YCL061C, strain MRC1, stronger effect = lower value",0.978 (inactive)
same,normalized growth,"locus YCL069W, strain vba3, stronger effect = lower value",1.01 (inactive)
same,normalized growth,"locus YCR088W, strain abp1, stronger effect = lower value",0.973 (inactive)
same,normalized growth,"locus YDL005C, strain med2, stronger effect = lower value",0.975 (inactive)
same,normalized growth,"locus YDL035C, strain GPR1, stronger effect = lower value",1 (inactive)
same,normalized growth,"locus YDL040C, strain nat1, stronger effect = lower value",0.978 (inactive)
same,normalized growth,"locus YDL074C, strain BRE1, stronger effect = lower value",1.03 (inactive)
same,normalized growth,"locus YDL101C, strain DUN1, stronger effect = lower value",1.02 (inactive)
same,normalized growth,"locus YDL134C, strain PPH21, stronger effect = lower value",1.01 (inactive)
same,normalized growth,"locus YDL185W, strain tfp1, stronger effect = lower value",0.948 (inactive)
same,normalized growth,"locus YDL192W, strain arf1, stronger effect = lower value",0.954 (inactive)
same,normalized growth,"locus YDR001C, strain nth1, stronger effect = lower value",0.996 (inactive)
same,normalized growth,"locus YDR069C, strain doa4, stronger effect = lower value",0.984 (inactive)
same,normalized growth,"locus YDR101C, strain arx1, stronger effect = lower value",0.972 (inactive)
same,normalized growth,"locus YDR137W, strain rgp1, stronger effect = lower value",0.945 (inactive)
same,normalized growth,"locus YDR150W, strain NUM1, stronger effect = lower value",1.02 (inactive)
same,normalized growth,"locus YDR159W, strain sac3, stronger effect = lower value",0.895 (inactive)
same,normalized growth,"locus YDR162C, strain NBP2, stronger effect = lower value",1.02 (inactive)
same,normalized growth,"locus YDR195W, strain ref2",1.01 (inactive)
same,normalized growth,"locus YDR297W, strain sur2, stronger effect = lower value",0.983 (inactive)
same,normalized growth,"locus YDR318W, strain mcm21, stronger effect = lower value",0.972 (inactive)
same,normalized growth,"locus YDR334W, strain swr1, stronger effect = lower value",0.994 (inactive)
same,normalized growth,"locus YDR335W, strain msn5, stronger effect = lower value",0.984 (inactive)
same,normalized growth,"locus YDR388W, stronger effect = lower value",0.978 (inactive)
same,normalized growth,"locus YDR392W, strain spt3, stronger effect = lower value",0.832 (inactive)
same,normalized growth,"locus YDR502C, strain sam2, stronger effect = lower value",0.999 (inactive)
same,normalized growth,"locus YEL003W, strain gim4, stronger effect = lower value",0.996 (inactive)
same,normalized growth,"locus YEL037C, strain rad23, stronger effect = lower value",0.99 (inactive)
same,normalized growth,"locus YEL061C, strain CIN8 (second series), stronger effect = lower value",0.975 (inactive)
same,normalized growth,"locus YEL061C, strain CIN8, stronger effect = lower value",1 (inactive)
same,normalized growth,"locus YER015W, strain faa2, stronger effect = lower value",1 (inactive)
same,normalized growth,"locus YER016W, strain bim1, stronger effect = lower value",0.978 (inactive)
same,normalized growth,"locus YER110C, stronger effect = lower value",0.971 (inactive)
same,normalized growth,"locus YER111C, strain swi4, stronger effect = lower value",0.99 (inactive)
same,normalized growth,"locus YER155C, strain BEM2 (second series), stronger effect = lower value",0.952 (inactive)
same,normalized growth,"locus YER155C, strain BEM2, stronger effect = lower value",0.997 (inactive)
same,normalized growth,"locus YER167W, strain BCK2, stronger effect = lower value",1 (inactive)
same,normalized growth,"locus YFR010W, strain ubp6, stronger effect = lower value",0.999 (inactive)
same,normalized growth,"locus YGL078C, strain dbp3, stronger effect = lower value",0.988 (inactive)
same,normalized growth,"locus YGL086W, strain mad1, stronger effect = lower value",0.983 (inactive)
same,normalized growth,"locus YGL167C, strain pmr1, stronger effect = lower value",1 (inactive)
same,normalized growth,"locus YGL173C, strain kem1, stronger effect = lower value",0.961 (inactive)
same,normalized growth,"locus YGL227W, strain vid30, stronger effect = lower value",1 (inactive)
same,normalized growth,"locus YGL240W, strain doc1, stronger effect = lower value",0.92 (inactive)
same,normalized growth,"locus YGL248W, strain PDE1, stronger effect = lower value",1.01 (inactive)
same,normalized growth,"locus YGL253W, strain hxk2, stronger effect = lower value",0.968 (inactive)
same,normalized growth,"locus YGR078C, strain PAC10, stronger effect = lower value",1.02 (inactive)
same,normalized growth,"locus YGR135W, strain pre9, stronger effect = lower value",0.995 (inactive)
same,normalized growth,"locus YGR229C, strain SMI1, stronger effect = lower value",1.04 (inactive)
same,normalized growth,"locus YGR252W, strain gcn5, stronger effect = lower value",0.885 (inactive)
same,normalized growth,"locus YHR013C, strain ard1, stronger effect = lower value",0.96 (inactive)
same,normalized growth,"locus YHR027C, strain rpn1, stronger effect = lower value",0.991 (inactive)
same,normalized growth,"locus YHR030C, strain SLT2, stronger effect = lower value",1 (inactive) and 0.303 (active)
same,normalized growth,"locus YHR079C, strain IRE1 (second series), stronger effect = lower value",0.976 (inactive)
same,normalized growth,"locus YHR079C, strain IRE1, stronger effect = lower value",0.369 (active)
same,normalized growth,"locus YHR094C, strain hxt1, stronger effect = lower value",0.987 (inactive)
same,normalized growth,"locus YHR129C, strain ARP1, stronger effect = lower value",1 (inactive)
same,normalized growth,"locus YHR142W, strain chs7, stronger effect = lower value",0.971 (inactive)
same,normalized growth,"locus YHR200W, strain rpn10, stronger effect = lower value",0.98 (inactive)
same,normalized growth,"locus YIL066C, strain RNR3, stronger effect = lower value",0.994 (inactive)
same,normalized growth,"locus YIL073C, strain SPO22, stronger effect = lower value",0.971 (inactive)
same,normalized growth,"locus YIL125W, strain kgd1, stronger effect = lower value",0.929 (active)
same,normalized growth,"locus YIR030C, strain dcg1, stronger effect = lower value",0.992 (inactive)
same,normalized growth,"locus YJL092W, strain hpr5, stronger effect = lower value",0.982 (inactive)
same,normalized growth,"locus YJL095W, strain BCK1 (second series), stronger effect = lower value",0.988 (inactive)
same,normalized growth,"locus YJL095W, strain BCK1, stronger effect = lower value",1 (inactive) and 0.272 (active)
same,normalized growth,"locus YJL115W, strain asf1, stronger effect = lower value",0.985 (inactive)
same,normalized growth,"locus YJL129C, strain trk1, stronger effect = lower value",0.912 (inactive)
same,normalized growth,"locus YJL134W, strain LCB3, stronger effect = lower value",1.01 (inactive)
same,normalized growth,"locus YJL154C, strain vps35, stronger effect = lower value",0.99 (inactive)
same,normalized growth,"locus YJL164C, strain tpk1, stronger effect = lower value",0.982 (inactive)
same,normalized growth,"locus YJL166W, strain qcr8, stronger effect = lower value",1 (inactive)
same,normalized growth,"locus YJL168C, strain set2, stronger effect = lower value",0.983 (inactive)
same,normalized growth,"locus YJL187C, strain SWE1 (second series), stronger effect = lower value",1.01 (inactive)
same,normalized growth,"locus YJL187C, strain SWE1, stronger effect = lower value",0.97 (inactive)
same,normalized growth,"locus YJR043C, strain POL32, stronger effect = lower value",1.01 (inactive)
same,normalized growth,"locus YJR066W, strain TOR1, stronger effect = lower value",0.492 (active)
